In the supplement of paper PMC13380429:
Counter-ions that a name gives are not always drawn.

Columns and labels:
[1] = tested on: Vero E6 infected with SARS-CoV-2; test: morphology score (similarity to uninfected cells); higher = more like uninfected cells; settings: 24 h
[2] = tested on: Vero E6 infected with SARS-CoV-2; test: SARS-CoV-2 infection rate relative to infected DMSO; higher = more infection, active = 60 or less; settings: 24 h

| Structure (SMILES) | morphology score [1] | SARS-CoV-2 infection rate [2] |
| --- | --- | --- |
| CN1CCCCC1CCN1c2ccccc2Sc2ccc([S+](C)[O-])cc21 (stereo not drawn) [mesoridazine] (10 µM) | 0.323 | 91% (inactive) |
| C=CCN1C[C@H](C(=O)N(CCCN(C)C)C(=O)NCC)C[C@@H]2c3cccc4[nH]cc(c34)C[C@H]21 [cabergoline] (10 µM) | 0.0903 | 104% (inactive) |
| CN[C@@H]1[C@H](O[C@H]2[C@H](O[C@H]3[C@H](O)[C@@H](O)[C@H](N=C(N)N)[C@@H](O)[C@@H]3N=C(N)N)O[C@@H](C)[C@]2(O)C=O)O[C@@H](CO)[C@H](O)[C@H]1O [STREPTOMYCIN SULFATE [5mM; 10% aq DMSO + 5mM ethanolamine]] (10 µM) | 0.104 | 104% (inactive) |
| CNC(=O)Oc1ccccc1OC(C)C [propoxur] (10 µM) | -0.276 | 118% (inactive) |
| O=C1NN(C(=O)Nc2ccc(Br)cc2)[C@@H](c2ccccc2)[C@@H]1c1ccccc1 (10 µM) | -0.176 | 108% (inactive) |
| CC(O)c1cc(C(=O)N[C@@H](C)Cn2ccc(-c3ccc(C#N)c(Cl)c3)n2)n[nH]1 (stereo partly drawn) (10 µM) | 0.201 | 106% (inactive) |
| CC(C(=O)O)c1ccc2c(c1)Cc1cccnc1O2 (stereo not drawn) [pranoprofen] (10 µM) | -0.152 | 122% (inactive) |
| Oc1cccc(-c2nc(N3CCOCC3)c3oc4ncccc4c3n2)c1 (10 µM) | -0.0667 | 118% (inactive) |
| COC(=O)C1=C(C)NC(C)=C(C(=O)OC2CCCN(Cc3ccccc3)C2)C1c1cccc([N+](=O)[O-])c1 (stereo not drawn) [benidipine] (10 µM) | 0.0303 | 102% (inactive) |
